Reference: PubChem BioAssay (NCATS)
Calls of active or inactive are those of the source. A call without a number means that no potency is given here. Calls come from the whole dose curve; as a rule, active = well fitted activation curve with a large enough effect; inconclusive = small, poorly fitted or top-dose-only effect; inactive = flat fitted curve, though single readings scatter.

Experiment: Cellular Toxicity (caspase-3) HepG2 (AID 654);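 for caspase-3 activation: cells exposed to compound for 16 hours before reading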
Details: HepG2 caspase-3 activation, luminescence; series mostly up to 92.2 µM
Text: NIH Chemical Genomics Center [NCGC]
NIH Molecular Libraries Screening Centers Network [MLSCN]
National Institutes of Environmental Health Sciences [NIEHS]
National Toxicology Program [NTP]
We have developed a 1536-well cell-based assay for quantitative high throughput screening (qHTS) against a number of cell lines to determine in vitro caspase 3/7 of small molecules. This particular assay uses the HepG2 cell line which is derived from human hepatocellular carcinoma.
NCGC Assay Protocol Summary:
The Caspase-Glo 3/7 assay (Promega) is a homogeneous method to measure caspase-3 and caspase-7 activities in cultured cells. The quantitation of caspase 3/7 activity is based on the cleavage of a peptide-aminoluciferin substrate. After caspase cleaves the substrate the free aminoluciferin is liberated and serves as the substrate of luciferase, which generates the light. The luminescent signal is proportional to amount of caspase 3/7 activity present.
Using the Caspase-Glo 3/7 assay, the amount of caspase 3/7 activity was measured in the HepG2 cell line with complete culture medium following compound treatment for 16 hours. The assay was performed in opaque white 1536-well plates. In the screen, tamoxifen and doxorubicin were used as positive controls. Library compounds were measured for their ability to cause the activation of caspase 3/7 in the cell line, as reflected by an increase in luminescence signal, in a concentration-dependent manner. Data were normalized to the controls for basal activity (DMSO only) and 100% stimulation (100 uM tamoxifen). AC50 values were determined from concentration-response data modeled with the standard Hill equation.
qHTS protocol for caspase 3/7 assay in HepG2 cells
[Step] [Parameter] [Value] [Description]
1. Reagent; 5 uL; 1500 HepG2 cells/well
2. Time; 5 hr; 37 °C incubation
4. Controls; 23 nL; Tamoxifen 0.23 uM to 100 uM & Doxorubicin 7.0 pM to 100 uM
5. Time; 16 hr; 37 °C incubation
6. Reagent; 5 uL; Caspase-Glo 3/7 reagent
7. Time; 20 min; Room Temperature
8. Detection; Luminescence; Viewlux plate reader
Keywords: caspase 3/7, apoptosis, HepG2 cell line, luminescence, NTPHTS, NTPHTS_NCGC, NIEHS, EPA, DSSTox, MLSMR, MLSCN, NIH Roadmap, qHTS, NCGC
Potency is the fitted concentration of half-maximal effect.

| Compound | Potency |
| --- | --- |
| Cc1cc(NS(=O)(=O)c2ccc(N)cc2)no1 | inactive |
| Cc1noc(NS(=O)(=O)c2ccc(N)cc2)c1C | inactive |
| CCc1cc(C(N)=S)ccn1 | inactive |
| NC(N)=NC(N)=NCCc1ccccc1 | inactive |
| CN(C)c1ccc(C(=C2C=CC(=[N+](C)C)C=C2)c2ccc(N(C)C)cc2)cc1 | 31.6 µM (active) |
| O=C(N[C@H](CO)[C@H](O)c1ccc([N+](=O)[O-])cc1)C(Cl)Cl | inactive |
| Cc1nnc(NS(=O)(=O)c2ccc(N)cc2)s1 | inactive |
| COc1ccc2cc3[n+](cc2c1OC)CCc1cc2c(cc1-3)OCO2 | inactive |
| N=C(N)c1ccc(OCCCCCOc2ccc(C(=N)N)cc2)cc1 | inactive |
| C[C@]12C=CC(=O)C=C1CC[C@@H]1[C@@H]2C(=O)C[C@@]2(C)[C@H]1CC[C@]2(O)C(=O)CO | inactive |
| CC(=O)[C@H]1CC[C@H]2[C@@H]3CCC4=CC(=O)CC[C@]4(C)[C@H]3CC[C@]12C | inactive |
| NNC(=O)c1ccncc1 | inactive |
| CC(=O)Oc1ccccc1C(=O)Nc1ncc([N+](=O)[O-])s1 | inactive |
| O=C(O)c1cc(=O)[nH]c(=O)[nH]1 | inactive |
| Cc1ccnc2c1NC(=O)c1cccnc1N2C1CC1 | inactive |
| CC1=NN(c2ccccc2)C(=O)C1 | inactive |
| Cc1ncc([N+](=O)[O-])n1CCO | inactive |
